This passage reports outcome and AC50 results from PubChem BioAssay (EPA / NIEHS).

SMILES strings stand for the structures. Inconclusive results are not listed. Calls of active or inactive are those of the source. Rule for the calls, unless noted: active = hit-call score of the fitted dose curve at least 0.9, where 1 is the maximum; inconclusive = response in the unintended direction; inactive = score below 0.9.

The nature of assay [1]: ATG_TAL_CIS: Attagene CIS-FACTORIAL HepG2 Assay for human TAL Basal Promoter (AID 2282966; active = hit-call score of the fitted dose curve at least 0.9, where 1 is the maximum; inactive = score below 0.9;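 note: background control endpoint measuring basal TAL promoter reporter mRNA not a specific factor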). The note with it: HepG2 Attagene cis-factorial TAL promoter reporter; actives raise or lower the signal. In outline:
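Steps: transfect HepG2 with multiple reporter transcription units; dose 24 h; isolate RNA, reverse-transcribe, PCR-amplify, label with 6-FAM, digest with HpaI; resolve by capillary electrophoresis. Bidirectional fitting against DMSO baseline.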

Assay [2] can be described thus: ATG_TGFb_CIS: Attagene CIS-FACTORIAL HepG2 Assay for human Transforming Growth Factor (TGF) (AID 2282967; active = hit-call score of the fitted dose curve at least 0.9, where 1 is the maximum; inactive = score below 0.9). The note with it: HepG2 Attagene CIS TGFb reporter, mRNA transcription; actives raise or lower the signal. In outline: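 Multiplexed cis-reporter HepG2 system, 24 h treatment; mRNA induction read by fluorescence after RT-PCR and CE; DMSO negative control, bidirectional curve fitting.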

In assay [3] the target is X-box-binding protein 1 (Homo sapiens) (UniProt P17861). In words: ATG_Xbp1_CIS: Attagene CIS-FACTORIAL HepG2 Assay for human X-box Binding Protein 1 (XBP1) (AID 2282972; active = hit-call score of the fitted dose curve at least 0.9, where 1 is the maximum; inactive = score below 0.9). Particulars: HepG2 XBP1 cis-element reporter, Attagene multiplex; actives raise or lower the signal. In outline: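 HepG2 cells transiently transfected with cis-regulated multiple reporter transcription units; endogenous transcription factor activity measured 24 hours after chemical dosing. Reporter mRNA quantified by RT-PCR, 6-FAM primer extension, HpaI digestion and capillary electrophoresis; bidirectional fitting versus DMSO.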

Assay [4] in a line: ATG_M_19_TRANS: Attagene TRANS-FACTORIAL HepG2 Assay for M19 Transcription Factor (Internal Marker) (AID 2282974). The note with it: HepG2 Attagene TRANS-FACTORIAL M19 internal marker reporter. In outline: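 24 h chemical exposure of transiently transfected HepG2 (MRTU library). RNA → oligo(dT) RT → PCR → 6-FAM labelling → HpaI cut → CE fluorescence. Positive-direction fit vs DMSO baseline; background internal-marker readout.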

For assay [5], the target named is Estrogen-related receptor gamma (Homo sapiens) (UniProt P62508). The experiment in a line: ATG_ERRg_TRANS: Attagene TRANS-FACTORIAL HepG2 Assay for human Estrogen-Related Receptor gamma (ERRg) (AID 2282977).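 Note: hits increase reporter signal over DMSO so potencies reflect activators.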 The note with it: HepG2 Attagene TRANS reporter, ERRg transactivation. In outline: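 HepG2 cells transiently transfected with multiplexed GAL4-UAS reporter units and chimeric NR-Gal4 constructs were exposed to test chemicals for 24 h. Reporter mRNA was measured by RT-PCR, 6-FAM primer extension, HpaI digestion and capillary electrophoresis; gain-of-signal versus DMSO.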

Assay [6] addresses Glucocorticoid receptor (Homo sapiens) (UniProt P04150). In words: ATG_GR_TRANS: Attagene TRANS-FACTORIAL HepG2 Assay for human Glucocorticoid Receptor (GR) (AID 2282978).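 Note: activators score as hits since higher reporter transcript over DMSO is fitted.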 The note with it: HepG2 Attagene TRANS GR reporter, mRNA transcription. In outline:
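Transient MRTU transfection of HepG2 (GAL4-UAS reporters, exogenous NR-GAL4 chimeras), 24 h dosing. Readout: reporter transcript via RT-PCR + capillary electrophoresis fluorescence. Positive direction vs DMSO baseline.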

Assay [7] addresses Oxysterols receptor LXR-alpha (Homo sapiens) (UniProt Q13133). In words: ATG_LXRa_TRANS: Attagene TRANS-FACTORIAL HepG2 Assay for human Liver X Receptor alpha (LXRa) (AID 2282980). The note with it: HepG2 Attagene TRANS reporter, LXRa transactivation. An outline of the steps: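 In this multiplexed TRANS system, compounds act on HepG2 cells carrying GAL4-UAS reporter units and a receptor-GAL4 fusion for 24 h. Induced reporter RNA is amplified, fluorescently labelled and sized by capillary electrophoresis, with DMSO as baseline.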

Assay [8] addresses Hepatocyte nuclear factor 4-alpha (Homo sapiens) (UniProt P41235). The experiment in a line: ATG_HNF4a_TRANS: Attagene TRANS-FACTORIAL HepG2 Assay for human Hepatocyte Nuclear Factor 4 alpha (HNF4a) (AID 2282982). The note with it: HepG2 HNF4a transactivation reporter, mRNA readout. In outline: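 Gain-of-signal mRNA induction, relative to DMSO vehicle, was read after 24 h compound treatment of HepG2 cells bearing transfected GAL4-UAS reporters. Detection used RT-PCR, 6-FAM primer extension and capillary electrophoresis.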

The nature of assay [9]: ATG_M_06_TRANS: Attagene TRANS-FACTORIAL HepG2 Assay for M06 Transcription Factor (Internal Marker) (AID 2282983). Particulars: HepG2 Attagene TRANS M06 internal marker reporter. An outline of the steps: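 Internal-marker background readout from a multiplexed TRANS reporter system in HepG2; 24 h dosing; mRNA induction quantified by RT-PCR plus capillary electrophoresis fluorescence; DMSO as negative control and baseline.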

Assay [10] has as its target Nuclear receptor subfamily 4 group A member 2 (Homo sapiens) (UniProt P43354). The experiment in a line: ATG_NURR1_TRANS: Attagene TRANS-FACTORIAL HepG2 Assay for human Nuclear Receptor Related Protein 1 (NURR1) (AID 2282985). Particulars: HepG2 Attagene TRANS reporter, mRNA readout. In outline:
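HepG2 / transient MRTU transfection / 24 h compound exposure / RT-PCR + CE fluorescence of reporter mRNA / gain-of-signal vs DMSO.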

Assay [11] deals with Transcriptional activator Myb (Homo sapiens) (UniProt P10242). In words: ATG_Myb_CIS: Attagene CIS-FACTORIAL HepG2 Assay for human Myeloblastosis (Myb) Proto-Oncogene Transcription Factor (AID 2282986; active = hit-call score of the fitted dose curve at least 0.9, where 1 is the maximum; inactive = score below 0.9). The note with it: HepG2 Attagene CIS-FACTORIAL Myb reporter transcription; actives raise or lower the signal. An outline of the steps:
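HepG2, transient MRTU transfection (cis-element promoters, endogenous TF activity), 24 h compound exposure. Readout: reporter mRNA via RT-PCR, 6-FAM labeling, HpaI digest, capillary electrophoresis. Gain/loss fit vs DMSO.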

The target of assay [12] is Nuclear respiratory factor 1 (Homo sapiens) (UniProt Q16656). The experiment in a line: ATG_NRF1_CIS: Attagene CIS-FACTORIAL HepG2 Assay for human Nuclear Respiratory Factor 1 (NRF1) Orphan Gene (AID 2282987; active = hit-call score of the fitted dose curve at least 0.9, where 1 is the maximum; inactive = score below 0.9). The note with it: HepG2 NRF1 cis-element reporter, Attagene multiplex; actives raise or lower the signal. In outline:
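Endogenous NRF1-driven reporter transcription measured in transiently transfected human HepG2 liver cells. Readout: reporter mRNA by RT-PCR and capillary electrophoresis with fluorescence detection, 24 h post-dosing. Gain or loss of signal fitted relative to DMSO baseline.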

Assay [13] is described as follows: ATG_NFI_CIS: Attagene CIS-FACTORIAL HepG2 Assay for human Nuclear Factor I (NFI) (AID 2282989; active = hit-call score of the fitted dose curve at least 0.9, where 1 is the maximum; inactive = score below 0.9). Particulars: HepG2 cis-regulatory reporter, NFI response element transcription; actives raise or lower the signal. An outline of the steps:
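Multiplexed cis-reporter system in human HepG2 cells reports native TF activity as reporter mRNA induction 24 h post-dose. Fragments labelled with 6-FAM, HpaI-digested and resolved by capillary electrophoresis; activity fitted both directions versus DMSO.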

Assay [14] addresses Steroid hormone receptor ERR1 (Homo sapiens) (UniProt P11474). In words: ATG_ERRa_TRANS: Attagene TRANS-FACTORIAL HepG2 Assay for human Estrogen-Related Receptor alpha (ERRa) (AID 2282971). The note with it: HepG2 Attagene TRANS reporter, ERRa transactivation. An outline of the steps:
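Signal gain relative to DMSO for an ERRa-Gal4 chimeric receptor, read as reporter mRNA by RT-PCR/capillary electrophoresis. Human HepG2 liver cells, transient multiplex reporter transfection, 24 h chemical exposure.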

A short description of assay [15]: ATG_GAL4_TRANS: Attagene TRANS-FACTORIAL HepG2 Assay for GAL4 (Internal Marker) (AID 2282976). Particulars: HepG2 Attagene TRANS GAL4 internal marker reporter. In outline:
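Liver HepG2 line bearing multiplexed GAL4-UAS reporter constructs; 24 h chemical treatment. Transcripts were quantified as fluorescent fragments on capillary electrophoresis after RT-PCR and HpaI cut, with activity fitted upward from DMSO.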

The target of assay [16] is Oxysterols receptor LXR-beta (Homo sapiens) (UniProt P55055). In words: ATG_LXRb_TRANS: Attagene TRANS-FACTORIAL HepG2 Assay for human Liver X Receptor beta (LXRb) (AID 2282981). The note with it: HepG2 Attagene TRANS GAL4-LXRb reporter, mRNA. In outline: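 Gain-of-signal mRNA reporter endpoint, DMSO as negative control. Transiently transfected HepG2 cells carrying the NR-Gal4 chimera and GAL4-UAS reporter units were treated 24 h; transcripts quantified by RT-PCR and capillary electrophoresis fluorescence.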

Assay [17] can be described thus: ATG_M_32_TRANS: Attagene TRANS-FACTORIAL HepG2 Assay for M32 Transcription Factor (Internal Marker) (AID 2282984).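 Note: transcript level of a background control reporter unit measured by RT-PCR and capillary electrophoresis.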 Particulars: HepG2 Attagene TRANS M32 internal marker reporter. An outline of the steps:
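Capillary electrophoresis of 6-FAM-labelled reporter fragments gives the signal; data fitted for gain over DMSO negative control. Source: HepG2 cells bearing transient multiple reporter transcription units, 24 h exposure.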

Assay [18] deals with Bile acid receptor (Homo sapiens) (UniProt Q96RI1). The experiment in a line: ATG_FXR_TRANS: Attagene TRANS-FACTORIAL HepG2 Assay for Farnesoid X Receptor (FXR) (AID 2282979).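 Note: hits raise reporter mRNA above DMSO so AC50 marks FXR activation.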 Particulars: HepG2 Attagene TRANS FXR-GAL4 reporter transcription. In outline: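 After 24 h chemical treatment of transfected HepG2 cells, GAL4-UAS reporter transcripts driven by an exogenous FXR-GAL4 fusion were measured by RT-PCR and capillary electrophoresis. Increases over DMSO were fitted.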

Assay [19] can be described thus: ATG_VDRE_CIS: Attagene CIS-FACTORIAL HepG2 Assay for human Vitamin D Receptor Element (VDRE) (AID 2282968; active = hit-call score of the fitted dose curve at least 0.9, where 1 is the maximum; inactive = score below 0.9). Particulars: HepG2 VDRE cis-reporter transcription, actives raise or lower the signal. An outline of the steps: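 Cell-based multiplexed reporter format in human liver HepG2 cells, 24 h post-dose. Fluorescence from capillary electrophoresis of reporter cDNA gives the signal, with DMSO as negative control and baseline.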

Assay [20] addresses Nuclear receptor subfamily 1 group I member 3 (Homo sapiens) (UniProt Q14994). The experiment in a line: ATG_CAR_TRANS: Attagene TRANS-FACTORIAL HepG2 Assay for human Constitutive Androstane Receptor (CAR) (AID 2282969).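 Note: activators raise reporter mRNA above DMSO so AC50 marks induction.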 Particulars: HepG2 Attagene TRANS-FACTORIAL CAR reporter. An outline of the steps:
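HepG2 cells transiently transfected with GAL4-UAS reporter units; TRANS format reads activity of exogenous chimeric NR-Gal4 protein. After 24 h dosing, reporter mRNA quantified by RT-PCR, 6-FAM labelling and capillary electrophoresis; gain of signal fitted against DMSO.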

Chain of Transcriptional activator Myb (Homo sapiens) (P10242 whole entry, looked up): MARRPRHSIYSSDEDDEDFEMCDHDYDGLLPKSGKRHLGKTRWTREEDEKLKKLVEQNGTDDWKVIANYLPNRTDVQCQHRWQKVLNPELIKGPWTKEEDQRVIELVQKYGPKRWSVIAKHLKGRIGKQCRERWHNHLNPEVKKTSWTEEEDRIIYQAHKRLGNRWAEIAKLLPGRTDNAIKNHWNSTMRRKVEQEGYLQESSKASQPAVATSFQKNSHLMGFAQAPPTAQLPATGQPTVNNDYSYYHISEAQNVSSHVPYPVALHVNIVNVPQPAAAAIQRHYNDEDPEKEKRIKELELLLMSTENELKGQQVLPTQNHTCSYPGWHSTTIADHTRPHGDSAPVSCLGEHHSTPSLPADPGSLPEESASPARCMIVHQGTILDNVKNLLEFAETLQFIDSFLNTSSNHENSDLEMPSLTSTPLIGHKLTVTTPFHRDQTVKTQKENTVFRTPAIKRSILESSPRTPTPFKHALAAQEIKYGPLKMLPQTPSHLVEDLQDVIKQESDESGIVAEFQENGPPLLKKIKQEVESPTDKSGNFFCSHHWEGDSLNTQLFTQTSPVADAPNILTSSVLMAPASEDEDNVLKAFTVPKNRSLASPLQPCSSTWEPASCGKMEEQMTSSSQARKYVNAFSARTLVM
Chain of X-box-binding protein 1 (Homo sapiens) (P17861 whole entry, looked up): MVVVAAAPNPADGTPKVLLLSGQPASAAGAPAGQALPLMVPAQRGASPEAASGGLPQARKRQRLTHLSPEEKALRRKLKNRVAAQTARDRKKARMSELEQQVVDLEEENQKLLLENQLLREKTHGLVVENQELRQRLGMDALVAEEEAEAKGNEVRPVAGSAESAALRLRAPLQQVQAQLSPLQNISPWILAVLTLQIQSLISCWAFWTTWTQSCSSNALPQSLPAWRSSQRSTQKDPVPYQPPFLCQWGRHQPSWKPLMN
Chain of Glucocorticoid receptor (Homo sapiens) (P04150 whole entry, looked up, the tested form may be a part): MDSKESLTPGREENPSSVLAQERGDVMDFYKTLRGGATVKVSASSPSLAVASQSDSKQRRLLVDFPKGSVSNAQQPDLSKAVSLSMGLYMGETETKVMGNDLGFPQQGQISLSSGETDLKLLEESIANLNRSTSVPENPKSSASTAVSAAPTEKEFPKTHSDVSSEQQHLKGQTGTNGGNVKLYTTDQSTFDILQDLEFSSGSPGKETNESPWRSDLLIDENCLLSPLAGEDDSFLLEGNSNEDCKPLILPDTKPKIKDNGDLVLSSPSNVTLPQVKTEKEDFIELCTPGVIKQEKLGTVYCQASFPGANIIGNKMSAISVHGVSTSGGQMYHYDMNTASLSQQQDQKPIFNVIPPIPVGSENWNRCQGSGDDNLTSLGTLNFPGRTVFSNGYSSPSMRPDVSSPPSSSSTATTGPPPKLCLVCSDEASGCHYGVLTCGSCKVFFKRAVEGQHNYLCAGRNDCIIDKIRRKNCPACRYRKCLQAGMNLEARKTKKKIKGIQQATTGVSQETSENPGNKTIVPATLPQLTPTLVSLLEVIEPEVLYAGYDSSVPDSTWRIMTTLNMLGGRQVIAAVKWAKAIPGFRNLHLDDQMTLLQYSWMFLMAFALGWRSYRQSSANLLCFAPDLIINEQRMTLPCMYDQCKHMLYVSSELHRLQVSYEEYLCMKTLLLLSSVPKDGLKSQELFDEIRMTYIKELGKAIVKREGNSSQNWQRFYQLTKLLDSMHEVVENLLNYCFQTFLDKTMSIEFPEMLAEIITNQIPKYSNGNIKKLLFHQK
Chain of Nuclear respiratory factor 1 (Homo sapiens) (Q16656 whole entry, looked up): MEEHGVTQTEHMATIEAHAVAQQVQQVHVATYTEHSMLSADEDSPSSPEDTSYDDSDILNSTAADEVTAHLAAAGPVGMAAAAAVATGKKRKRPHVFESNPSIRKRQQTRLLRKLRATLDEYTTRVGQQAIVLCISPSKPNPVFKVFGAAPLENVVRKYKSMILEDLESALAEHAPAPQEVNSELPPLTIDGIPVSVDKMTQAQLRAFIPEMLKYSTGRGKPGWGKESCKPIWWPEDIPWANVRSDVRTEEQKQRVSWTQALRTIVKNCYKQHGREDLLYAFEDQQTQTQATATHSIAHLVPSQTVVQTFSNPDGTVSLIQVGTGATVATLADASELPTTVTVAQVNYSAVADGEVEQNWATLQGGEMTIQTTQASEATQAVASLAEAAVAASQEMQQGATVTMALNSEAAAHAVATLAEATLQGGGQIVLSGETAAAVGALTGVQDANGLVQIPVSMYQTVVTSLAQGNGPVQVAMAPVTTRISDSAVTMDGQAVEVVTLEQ
Chain of Oxysterols receptor LXR-alpha (Homo sapiens) (Q13133 whole entry, looked up, the tested form may be a part): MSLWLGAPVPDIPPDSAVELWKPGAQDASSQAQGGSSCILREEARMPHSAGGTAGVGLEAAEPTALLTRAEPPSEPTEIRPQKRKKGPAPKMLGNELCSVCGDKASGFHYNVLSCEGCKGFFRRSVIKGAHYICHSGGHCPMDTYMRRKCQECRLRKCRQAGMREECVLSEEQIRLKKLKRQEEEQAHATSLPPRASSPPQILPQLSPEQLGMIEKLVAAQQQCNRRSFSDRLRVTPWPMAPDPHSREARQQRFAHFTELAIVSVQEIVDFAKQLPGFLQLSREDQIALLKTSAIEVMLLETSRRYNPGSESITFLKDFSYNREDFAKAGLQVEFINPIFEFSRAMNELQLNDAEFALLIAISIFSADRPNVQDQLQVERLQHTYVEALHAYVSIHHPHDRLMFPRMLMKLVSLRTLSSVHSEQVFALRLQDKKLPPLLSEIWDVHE
Chain of Hepatocyte nuclear factor 4-alpha (Homo sapiens) (P41235 whole entry, looked up, the tested form may be a part): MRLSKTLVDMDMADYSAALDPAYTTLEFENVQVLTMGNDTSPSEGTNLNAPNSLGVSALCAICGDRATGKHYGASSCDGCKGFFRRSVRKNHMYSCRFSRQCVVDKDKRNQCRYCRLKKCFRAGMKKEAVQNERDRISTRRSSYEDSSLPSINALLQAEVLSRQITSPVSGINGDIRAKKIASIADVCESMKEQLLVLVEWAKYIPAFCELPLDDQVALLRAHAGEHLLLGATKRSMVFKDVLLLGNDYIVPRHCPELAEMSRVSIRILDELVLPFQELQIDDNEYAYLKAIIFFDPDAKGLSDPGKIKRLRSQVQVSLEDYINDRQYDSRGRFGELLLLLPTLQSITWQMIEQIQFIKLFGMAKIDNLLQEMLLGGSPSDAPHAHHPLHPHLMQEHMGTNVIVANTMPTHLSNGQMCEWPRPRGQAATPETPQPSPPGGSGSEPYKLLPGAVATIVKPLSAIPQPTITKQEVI
Chain of Nuclear receptor subfamily 4 group A member 2 (Homo sapiens) (P43354 whole entry, looked up): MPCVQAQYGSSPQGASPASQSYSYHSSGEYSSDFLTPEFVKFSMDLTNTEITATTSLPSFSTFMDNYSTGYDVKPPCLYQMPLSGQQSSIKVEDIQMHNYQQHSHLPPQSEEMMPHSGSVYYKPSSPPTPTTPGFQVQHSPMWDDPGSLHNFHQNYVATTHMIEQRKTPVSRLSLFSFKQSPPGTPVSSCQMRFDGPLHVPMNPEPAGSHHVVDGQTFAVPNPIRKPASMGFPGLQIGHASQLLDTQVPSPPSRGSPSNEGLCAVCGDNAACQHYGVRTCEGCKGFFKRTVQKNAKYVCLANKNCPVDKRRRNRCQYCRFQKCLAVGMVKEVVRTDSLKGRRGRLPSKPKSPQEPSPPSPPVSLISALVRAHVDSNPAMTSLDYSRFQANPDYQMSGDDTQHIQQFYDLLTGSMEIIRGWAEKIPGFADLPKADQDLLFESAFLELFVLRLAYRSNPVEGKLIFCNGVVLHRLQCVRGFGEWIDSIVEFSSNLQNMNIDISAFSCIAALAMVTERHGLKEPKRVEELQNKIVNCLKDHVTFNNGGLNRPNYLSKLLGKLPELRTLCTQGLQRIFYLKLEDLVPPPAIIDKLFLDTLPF
Chain of Estrogen-related receptor gamma (Homo sapiens) (P62508 whole entry, looked up, the tested form may be a part): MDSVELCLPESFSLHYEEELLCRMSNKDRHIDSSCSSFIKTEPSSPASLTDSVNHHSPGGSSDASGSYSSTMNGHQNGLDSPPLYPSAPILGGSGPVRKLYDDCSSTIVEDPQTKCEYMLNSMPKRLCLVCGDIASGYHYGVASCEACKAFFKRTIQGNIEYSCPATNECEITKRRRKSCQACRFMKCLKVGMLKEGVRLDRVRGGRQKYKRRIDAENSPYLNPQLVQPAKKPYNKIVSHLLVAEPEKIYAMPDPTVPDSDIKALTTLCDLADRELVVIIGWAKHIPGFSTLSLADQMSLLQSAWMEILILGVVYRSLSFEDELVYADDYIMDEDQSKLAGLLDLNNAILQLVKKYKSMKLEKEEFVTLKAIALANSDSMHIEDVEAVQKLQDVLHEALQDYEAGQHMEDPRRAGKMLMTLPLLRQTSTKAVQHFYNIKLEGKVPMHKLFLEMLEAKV
Chain of Oxysterols receptor LXR-beta (Homo sapiens) (P55055 whole entry, looked up, the tested form may be a part): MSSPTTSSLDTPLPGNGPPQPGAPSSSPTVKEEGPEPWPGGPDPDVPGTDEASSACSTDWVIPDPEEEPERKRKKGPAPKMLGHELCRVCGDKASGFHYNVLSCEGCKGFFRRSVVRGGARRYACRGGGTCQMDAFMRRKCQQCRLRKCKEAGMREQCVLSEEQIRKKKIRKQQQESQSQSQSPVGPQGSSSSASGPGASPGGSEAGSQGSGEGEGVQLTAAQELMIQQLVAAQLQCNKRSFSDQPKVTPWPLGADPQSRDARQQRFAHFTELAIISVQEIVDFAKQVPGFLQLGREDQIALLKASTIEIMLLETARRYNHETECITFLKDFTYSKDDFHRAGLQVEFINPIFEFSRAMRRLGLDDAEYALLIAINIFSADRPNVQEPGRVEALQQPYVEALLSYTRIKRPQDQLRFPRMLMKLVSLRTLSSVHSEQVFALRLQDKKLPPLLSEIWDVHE
Chain of Nuclear receptor subfamily 1 group I member 3 (Homo sapiens) (Q14994 whole entry, looked up, the tested form may be a part): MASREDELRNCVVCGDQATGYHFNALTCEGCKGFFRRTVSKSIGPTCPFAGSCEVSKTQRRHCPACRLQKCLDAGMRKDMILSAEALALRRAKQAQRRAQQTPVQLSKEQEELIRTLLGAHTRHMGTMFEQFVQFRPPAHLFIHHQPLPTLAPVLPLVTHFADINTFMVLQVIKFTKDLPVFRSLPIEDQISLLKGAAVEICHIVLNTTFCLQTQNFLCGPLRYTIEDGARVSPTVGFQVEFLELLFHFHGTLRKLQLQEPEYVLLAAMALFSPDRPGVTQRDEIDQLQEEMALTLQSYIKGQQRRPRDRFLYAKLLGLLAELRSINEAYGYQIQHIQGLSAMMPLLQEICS

`C/C=C(\C)C(=O)OCCc1ccccc1`: the compound was called inactive in assay [1], in [2], in assay [3], in assay [4], in assay [5] and in assay [6]. For the same compound, the call in assay [7], in [8], in assay [9], in assay [10], in assay [11] and in assay [12] was inactive. The outcome in assay [13] was inactive.
As to `CS(=O)(=O)c1ccc(C2=C(c3ccccc3)C(=O)OC2)cc1`, the compound was classed as inactive in [1], in assay [2], in [14], in assay [3], in assay [4] and in assay [15]. Moreover, the result in assay [6], in assay [16], in assay [8], in [17], in assay [11] and in assay [12] was inactive. Further, in assay [13], the result was inactive.
Turning to `O=c1c(O)c(-c2ccc(O)cc2)oc2cc(O)cc(O)c12`, the result in assay [1], in [2], in [3], in [5], in assay [7] and in assay [16] was inactive. The result in assay [8], in assay [9], in [17], in assay [10], in assay [11] and in assay [12] was inactive. In addition, the compound was classed as inactive in [13].
Regarding `N#Cc1cscn1`, the result in [1], in [3], in assay [15], in assay [18], in [7] and in assay [8] was inactive. The compound was classed as inactive in assay [9], in assay [10], in assay [12] and in [13].
For the compound `Clc1ccc(C(c2ccccc2Cl)C(Cl)Cl)cc1` (configuration not stated), the AC50 was 23.7 µM (active) in assay [1], 44.2 µM (active) in assay [12] and 34.7 µM (active) in [13]. Also, the compound was called inactive in assay [3], in [4], in [15], in assay [6], in [18] and in assay [9]. In addition, in [11], the call was inactive.
For the compound `C=CCCC(=O)/C=C/C1C(C)=CCCC1(C)C` (configuration not stated), the outcome in [1], in assay [3], in assay [6], in assay [7], in [9] and in assay [10] was inactive. For the same compound, the outcome in assay [11] and in assay [12] was inactive. Moreover, the concentration at half-maximal activity (AC50) in assay [19] is 2.44 µM (active).
Turning to `C=C(C)C(=O)OCCOCCOCCOC(=O)C(=C)C`, the compound was called inactive in assay [1], in assay [19], in assay [3], in assay [4], in assay [15] and in assay [6]. In addition, the outcome in assay [7], in assay [17], in [11], in assay [12] and in assay [13] was inactive.
On to `CC=Cc1ccc(OCC)c(O)c1`, for which the compound was called inactive in assay [1], in assay [19], in assay [20], in [3], in assay [6] and in [7]. Besides, the result in [8], in [9], in assay [17], in assay [10], in [11] and in assay [12] was inactive. The compound was classed as inactive in assay [13].

The AC50 is the concentration giving half of the maximal activity seen.
